# The sample as a whole holds a higher share of the strongest signals than the screen did.
# Assays:
# Experiment in all cases: glycan array binding signal (z-score within array); higher = stronger binding
# Details in all cases: glycan notation: IUPAC condensed, linker removed
# [1] = target: GalNAc3S(b1-4)[Fuc(a1-3)]GlcNAc
# In short: (§1)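 The Consortium for Functional Glycomics database supplied 3228 glycan arrays, of which those lacking an available protein sequence were dropped. The binding signal, a within-array Z-score, was averaged across arrays of the same protein sequence and across linkers. Negative scores can be read as non-binding.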
# Glc(b1-6)Glc = target: Glc(b1-6)Glc
# In short: as §1
# [2] = target: GlcNAc(a1-4)Gal(b1-4)GlcNAc(b1-3)Gal(b1-4)[Fuc(a1-3)]GlcNAc(b1-3)Gal(b1-4)[Fuc(a1-3)]GlcNAc
# In short: as §1
# [3] = target: GlcNAc(b1-2)Gal(b1-3)GalNAc
# In short: as §1
# GlcNAc(b1-3)Fuc = target: GlcNAc(b1-3)Fuc
# In short: as §1
# [4] = target: GlcNAc(b1-3)Gal(b1-4)GlcNAc(b1-2)Man(a1-3)[GlcNAc(b1-3)Gal(b1-4)GlcNAc(b1-2)Man(a1-6)]Man(b1-4)GlcNAc(b1-4)[Fuc(a1-6)]GlcNAc
# In short: as §1
# [5] = target: GlcNAc(b1-3)[GlcNAc(b1-6)]Gal(b1-4)GlcNAc
# In short: as §1
# [6] = target: GlcNAc(b1-4)GlcNAc(b1-4)GlcNAc(b1-4)GlcNAc(b1-4)GlcNAc
# In short: as §1
# [7] = target: Man(a1-2)Man(a1-3)[Man(a1-6)]Man(a1-6)[Man(a1-2)Man(a1-3)]Man(b1-4)GlcNAc(b1-4)GlcNAc
# In short: as §1
# [8] = target: Man(a1-3)[Man(a1-6)]Man(a1-6)[Man(a1-3)]Man(b1-4)GlcNAc(b1-4)GlcNAc
# In short: as §1
# [9] = target: Neu5Ac(a2-3)Gal(b1-3)GalNAc(b1-4)[Neu5Ac(a2-3)]Gal(b1-4)Glc
# In short: as §1
# [10] = target: Neu5Ac(a2-3)Gal(b1-3)GlcNAc(b1-2)Man
# In short: as §1
# [11] = target: Neu5Ac(a2-3)Gal(b1-3)GlcNAc(b1-3)Gal(b1-4)GlcNAc
# In short: as §1
# [12] = target: Neu5Ac(a2-3)Gal(b1-3)[GlcNAc(b1-6)]GalNAc
# In short: as §1
# [13] = target: Neu5Ac(a2-3)Gal(b1-3)]Neu5Ac(a2-3)Gal(b1-4)]GlcNAc
# In short: as §1
# [14] = target: Neu5Ac(a2-3)Gal(b1-4)GlcNAc(b1-2)Man(a1-3)[Neu5Ac(a2-3)Gal(b1-4)GlcNAc(b1-2)Man(a1-6)]Man(b1-4)GlcNAc(b1-4)[Fuc(a1-6)]GlcNAc
# In short: as §1
# [15] = target: Neu5Ac(a2-3)Gal(b1-4)GlcNAc(b1-3)Gal(b1-4)GlcNAc
# In short: as §1
# [16] = target: Neu5Ac(a2-3)Gal(b1-4)GlcNAc6S
# In short: as §1
# [17] = target: Neu5Ac(a2-3)Gal(b1-4)[Fuc(a1-3)]GlcNAc(b1-2)Man
# In short: as §1
# [18] = target: Neu5Ac(a2-6)Gal(b1-4)GlcNAc(b1-2)Man(a1-6)[Man(a1-3)]Man(b1-4)GlcNAc(b1-4)GlcNAc
# In short: as §1
# [19] = target: Neu5Ac(a2-6)Gal(b1-4)GlcNAc(b1-3)Gal(b1-4)GlcNAc(b1-3)Gal(b1-4)GlcNAc(b1-2)Man(a1-3)[Neu5Ac(a2-6)Gal(b1-4)GlcNAc(b1-3)Gal(b1-4)GlcNAc(b1-3)Gal(b1-4)GlcNAc(b1-2)Man(a1-6)]GalNAc
# In short: as §1
# [20] = target: Neu5Ac(a2-6)Gal(b1-4)GlcNAc(b1-3)Gal(b1-4)GlcNAc(b1-3)GalNAc
# In short: as §1
# [21] = target: Neu5Ac(a2-6)Gal(b1-4)GlcNAc(b1-3)Gal(b1-4)GlcNAc(b1-3)[Neu5Ac(a2-6)Gal(b1-4)GlcNAc(b1-3)Gal(b1-4)GlcNAc(b1-6)]GalNAc
# In short: as §1
# [22] = target: Neu5Ac(a2-6)Gal(b1-4)GlcNAc(b1-6)[Gal(b1-3)GlcNAc(b1-3)]Gal(b1-4)Glc
# In short: as §1
# [23] = target: Neu5Ac(a2-6)GalNAc(b1-4)GlcNAc6S
# In short: as §1
# [24] = target: Neu5Ac(a2-8)Neu5Gc(a2-3)Gal(b1-4)GlcNAc
# In short: as §1
# [25] = target: Neu5Gc(a2-3)Gal(b1-4)GlcNAc(b1-3)Gal(b1-4)GlcNAc(b1-2)Man(a1-3)[Neu5Gc(a2-3)Gal(b1-4)GlcNAc(b1-3)Gal(b1-4)GlcNAc(b1-2)Man(a1-6)]Man(b1-4)GlcNAc(b1-4)GlcNAc
# In short: as §1
binder,measurement,setting,value
SJCP1531 (Schistosoma japonicum) (protein) MFKVRIINLVNISTVLLLINLLQTKSQVNVEQLVTVLEVNIKAQLKNKTTEVLVEWNPLYQDNSMPEYRKLLDETCKLFLPFVNEKVPPSTYGGECTNANFSEAPQDGSYSRVNAELRLIYKYSDNPQIQTDRLQDDLNDREEFITSESSFVAYNPKFTVKIEKLFIPISESQTTPPPTTAKNDASKKDDDDNGGEDSKAPIDTFAMTASGNKGKKDDDDNGGEDSKAPIDTFAMTASGSKDERSTWTIIGIITLVVLIFVVIGGGITVFVKRC,glycan array binding signal (z-score),[1],-1.15
same,glycan array binding signal (z-score),Glc(b1-6)Glc,-0.797
same,glycan array binding signal (z-score),[2],2.8
same,glycan array binding signal (z-score),[3],-1.08
same,glycan array binding signal (z-score),GlcNAc(b1-3)Fuc,-0.112
same,glycan array binding signal (z-score),[4],-0.143
same,glycan array binding signal (z-score),[5],0.523
same,glycan array binding signal (z-score),[6],-0.099
same,glycan array binding signal (z-score),[7],-1.4
same,glycan array binding signal (z-score),[8],-0.243
same,glycan array binding signal (z-score),[9],-1.32
same,glycan array binding signal (z-score),[10],-0.604
same,glycan array binding signal (z-score),[11],-0.438
same,glycan array binding signal (z-score),[12],0.205
same,glycan array binding signal (z-score),[13],-0.188
same,glycan array binding signal (z-score),[14],-1.15
same,glycan array binding signal (z-score),[15],2.53
same,glycan array binding signal (z-score),[16],0.004
same,glycan array binding signal (z-score),[17],-0.84
same,glycan array binding signal (z-score),[18],-1.2
same,glycan array binding signal (z-score),[19],3.3
same,glycan array binding signal (z-score),[20],2.87
same,glycan array binding signal (z-score),[21],3
same,glycan array binding signal (z-score),[22],0.485
same,glycan array binding signal (z-score),[23],0.413
same,glycan array binding signal (z-score),[24],-1.65
same,glycan array binding signal (z-score),[25],0.86
